GAA inhib = qHTS Assay for Inhibitors of Human alpha-Glucosidase as a Potential Chaperone Treatment of Pompe Disease | Lysosomal alpha-glucosidase (Homo sapiens), P10253 | purified human GAA, 4-MU-alpha-glucoside fluorescence | Potency, µM (titrated, usually from 76.9 µM), hits mostly inhibitors | 200,000 compounds, 0.005% hits | AID 1466, 2008
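Human enzyme at 4 nM with 400 uM 4-methylumbelliferyl-alpha-D-pyranoside, citrate/phosphate buffer pH 5.0, 0.005% Tween-20, 20 min at room temperature. Compounds up to 77 uM. 4-MU fluorescence (Ex 365/Em 440) read after NaOH/glycine stop; AC50 from Hill fit.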
LMNA splice mod = qHTS Assay for Modulators of Lamin A Splicing; AID 1487, 2009; 200,000 compounds, 0.01% hits; HeLa LMNA splicing GFP/RFP minigene ratio, 48 h; Potency, µM (series often up to 46.1 µM), actives largely listed as inhibitors; active means well fitted inhibition curve with a large enough effect in the signal ratio, with a control signal flat, not every such curve was filed as active; inconclusive means small, poorly fitted or top-dose-only effect, or effect the other way, or a change in a side signal; the % refers to the signal ratio
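Read-out is the ratio of GFP to DsRed2 object intensity, acquired by 488 nm laser-scanning cytometry on HeLa lamin A-EGFP minigene reporter cells. Compound incubation 48 hrs at 37 °C in Opti-MEM with 2% FBS; DMSO 0.5% final.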
GAA glycogen = qHTS Assay for Inhibitors and Activators of Human alpha-Glucosidase Cleavage of Glycogen; Lysosomal alpha-glucosidase (Homo sapiens), P10253; AID 2100, 2009; recombinant GAA, glycogen substrate, Amplex Red glucose oxidase fluorescence; Potency, µM (titrated, usually from 76.4 µM), usual class: inhibitors; 300,000 compounds, 0.38% hits;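 further: the screen sought inhibitors and activators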
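Recombinant human enzyme (4 nM); glycogen substrate; 37 C, 40 min, pH 5.0. Readout: coupled glucose oxidase/Amplex Red fluorescence.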
N370S GC mod = qHTS Assay for Inhibitors and Activators of N370S glucocerebrosidase as a Potential Chaperone Treatment of Gaucher Disease; N370S GC spleen homogenate, 4MU-glucoside fluorescence; 330,000 compounds, 0.092% hits; Potency, µM (doses to about 59.4 µM), usual class: inhibitors
GAA spleen mod = qHTS Assay for Inhibitors and Activators of Human alpha-Glucosidase From Spleen Homogenate; Lysosomal alpha-glucosidase (Homo sapiens), P10253; human spleen homogenate, 4-MU-alpha-glucoside fluorescence; Potency, µM (top dose mostly 79.9 µM), actives largely listed as inhibitors; 240,000 compounds, 0.006% hits; AID 2112, 2009
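Enzyme source: human spleen homogenate, 1 ug/well. Buffer 50 mM citric acid/K phosphate pH 5.0, 0.01% Tween-20. 4-MU-alpha-glucoside 1 mM; 37 C x 40 min; NaOH/glycine stop; fluorescence.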
Large screens that a line does not name were inactive. A selection: hits, their analogues and other compounds. The true share with any hit is near 0.42%. Unless noted, the call rests on the fitted dose curve; in most records, active means well fitted curve in the direction sought with a large enough effect; inconclusive means small, poorly fitted or top-dose-only effect, or another doubt; inactive means no such curve, though single readings can be large; an effect the other way counts as inactive or inconclusive.

CCc1cccc(C)c1Nc1c(-c2cccc(O)c2)nc2sccn12	GAA glycogen 35µM (no result: GAA inhib, LMNA splice mod, N370S GC mod, GAA spleen mod)
Nc1ccc(Nc2nc3ccccc3[nH]2)cc1	none (no result: GAA inhib, LMNA splice mod, GAA spleen mod)
COc1ccc(C(=O)NCCn2cc(SCC(=O)Nc3cccc(C)c3)c3ccccc32)cc1	none (no result: GAA inhib, LMNA splice mod, N370S GC mod, GAA spleen mod)
CC(=O)N(c1ccc(Cl)cc1)c1cn(C(C)=O)c2ccccc12	N370S GC mod 18µM
c1ccc(CNc2nc(-c3cccs3)nc3ccccc23)cc1	LMNA splice mod inconclusive, N370S GC mod 0.5µM
CC1=C(C(=O)Nc2cccnc2)C(c2ccc(Cl)cc2)n2nc(SCc3ccccc3)nc2N1 (centres undefined)	GAA glycogen 25µM (no result: GAA inhib, LMNA splice mod, N370S GC mod, GAA spleen mod)
COc1ccc(C2NC3=C(CCCC3)C(C#N)(C#N)C2(C#N)C#N)cc1 (centres undefined)	none
COCCNc1nc(-c2ccccc2Cl)nc2ccccc12	N370S GC mod 7.9µM (no result: GAA inhib, GAA glycogen)
Cc1noc(C)c1-c1ccc2ncnc(NCc3ccccc3Cl)c2c1	none (no result: GAA inhib, LMNA splice mod, GAA glycogen)
N#CCCCS(=O)(=O)c1nnnn1-c1ccc(Br)cc1	none (no result: GAA inhib, LMNA splice mod, GAA glycogen)
Cc1cc(C)nc(-n2nc(C)cc2Nc2ccccc2)n1	LMNA splice mod inconclusive
COc1ccc(CNc2ccnc(-c3c(C)noc3C)n2)c(OC)c1	LMNA splice mod inconclusive (no result: GAA inhib, GAA glycogen)
CC1(C)C(c2cccs2)=[N+]([O-])C2(CCCCC/C2=N\NC(N)=S)N1O (centres undefined)	GAA glycogen 18µM
COc1cc(OC)c(NC(=O)CCCn2nc(C)c3sc4ccccc4c3c2=O)cc1Cl	none (no result: GAA inhib, LMNA splice mod, N370S GC mod, GAA spleen mod)
C=CCc1cc(/C=C/c2nc(O)c([N+](=O)[O-])c(=O)[nH]2)cc(OC)c1O	GAA inhib inconclusive, GAA glycogen 11µM (no result: LMNA splice mod)
Fc1ccccc1-c1nc(NCc2ccccc2)c2ccccc2n1	N370S GC mod 13µM (no result: GAA inhib, LMNA splice mod)
CSc1cccc(-n2cc(-c3ccc4c(c3)OCO4)[nH]c2=O)c1	LMNA splice mod inconclusive, GAA glycogen 35µM
COc1ccc(/C=C/c2cc(C(F)(F)F)[nH]c(=O)n2)cc1OC	GAA inhib inconclusive
COc1ccc(C2NC3=C(CCC3)C3(C#N)C4(N=C(N)C23C#N)OCCO4)cc1 (centres undefined)	GAA glycogen 22µM
CC1=C(C(=O)Nc2cccnc2)C(c2ccccc2)n2nc(SCc3ccccc3Cl)nc2N1 (centres undefined)	none (no result: GAA inhib, LMNA splice mod, N370S GC mod, GAA spleen mod)
CCOc1cc(/C=C/c2cc(C(F)(F)F)[nH]c(=O)n2)ccc1O	GAA glycogen 7.9µM (no result: LMNA splice mod)
COc1ccc(CCNC(=O)C(=O)c2c[nH]c3ccccc23)cc1	none (no result: GAA inhib, LMNA splice mod, GAA glycogen)
Nc1ccccc1Nc1nc2ccccc2[nH]1	GAA glycogen 20µM (no result: GAA inhib, LMNA splice mod, GAA spleen mod)
Cc1cc(Nc2ccccc2)n(-c2ccccc2)n1	GAA glycogen 12µM
CC(=O)n1cc(N(C(=O)CCl)c2ccc(C)cc2)c2ccccc21	none (no result: GAA inhib, LMNA splice mod)
O=C(Nc1ccc(O)c2c(=O)cc(-c3ccccc3Cl)oc12)c1cc(Cl)cc(Cl)c1	none (no result: GAA inhib, LMNA splice mod, GAA glycogen)
O=C(COc1ccccc1C(=O)N/N=C\c1ccc(O)c(O)c1)N/N=C/c1ccc(O)c(O)c1	GAA glycogen 3.1µM
COC(=O)C1=C(C)N(Cc2ccc(C)cc2)C(=O)/C1=C\c1ccc(O)c(OC)c1	LMNA splice mod inconclusive, GAA glycogen 28µM
CC12CCC(C(=O)NNc3ccccc3)(OC1=O)C2(C)C (centres undefined)	GAA glycogen 28µM
CCOc1cc(/C=C\c2nc(O)c([N+](=O)[O-])c(=O)[nH]2)ccc1OC(C)C	none (no result: GAA inhib, LMNA splice mod, GAA spleen mod)
Oc1ccccc1N=Cc1c(O)ccc2ccccc12	GAA glycogen inconclusive (no result: LMNA splice mod)
CN(C)/N=C/c1c(O)ccc2ccccc12	GAA glycogen 14µM
C=CCOC(=O)N[C@H](C[N+](=O)[O-])c1ccccc1	none (no result: GAA inhib, LMNA splice mod, GAA glycogen)
COC(=O)C1=C(C)N(Cc2ccc(C)cc2)C(=O)/C1=C\c1cc(OC)c(OC)c(OC)c1	LMNA splice mod inconclusive
Cc1nc(N)sc1-c1csc(N(C)c2ccc(O)cc2)n1	LMNA splice mod inconclusive, GAA glycogen 25µM
CC1(C)C(c2ccco2)=[N+]([O-])C2(CCCCC2=O)N1O (centres undefined)	none
